Measurements published in PubChem BioAssay AID485313 (National Center for Advancing Translational Sciences (NCATS), 2010).
The whole screen tested about 320,000 compounds, of which about 7,600 (2.4%) were called active. Inconclusive results (about 3%) are left out. The call rests on the fitted dose curve; in most records, active means well fitted activation curve with a large enough effect; inconclusive means small, poorly fitted or top-dose-only effect; inactive means no such curve, though single readings can be large or run the other way. Shown is part of a subset that was picked to be rich in actives.
Potency means the concentration at half of the fitted maximal effect.

Assay: qHTS Assay for NPC1 Promoter Activators; further: nearly all actives have a fitted effect of over 60% in size; on activation: % of control where 0% means no effect
Conditions: Huh7 NPC1 promoter luciferase reporter, 24 h; series mostly up to 9.22 µM; activation: at the top concentration
Excerpt: NIH Chemical Genomics Center [NCGC] NIH Molecular Libraries Probe Production centers Network [MLPCN] MLPCN Grant: MH089375-01A1 Assay Submitter (PI): Yiannis A. Ioannou NCGC Assay Overview: Niemann Pick Type C (NPC) is a rare neurodegenerative lipidosis that is characterized by lipid storage in the endosomal/lysosomal system. Treatment modalities for this devastating disease are currently non-existent due to the severe obstacles associated with accessing the central nervous system with proteins or genes. The majority of mutations causing NPC disease are missense mutations that are distributed throughout the length of the NPC1 protein, with the most prevalent being the I1061T allele. Although NPC1 mutant proteins may be functional, they are typically trapped in the ER due to misfolding. […] We have developed and optimized a cell based luciferase reporter assay in 1536 well format for the identification of up-regulators of the mutant NPC1 promoter.
The NPC1 promoter is cloned in front of the luciferase reporter gene, therefore NPC promoter activation results in luciferase expression. Frozen stock of the NPC1 promoter transfected Huh7 cells were obtained from the laboratory of Dr. Yiannis Ioannou (The Mount Sinai School of Medicine, New York, NY). Cells were propagated and maintained at NCGC in medium containing RPMI-1640 supplemented with 10% FBS, 2mM L-glutamine, and 50ug/ml penicillin/streptomycin. Cells were harvested in and plated for assays in OP-MEM I reduced-serum medium supplemented with 10% FBS. The Amplite luciferase reporter gene assay kit was purchased from ABD Bioquest and prepared/stored according to manufacturers recommendations. qHTS Assay Setup: 1.#Dispensed 5ul of Huh7 cells stably expressing NPC1-luciferase at a density of 1500 cells per well 1536-well plates. 2.#Incubate cells at 37C, 5% CO2, and 95% humidity for 2 hours. 3.#Transferred 23nl per well of compound in DMSO solution. 4.#Incubated at 37C, 5% CO2, and 95% humidity for 24 hours. 5.#Dispensed 3ul per well of Amplite reagent(ABD Bioquest) per well. 6.#Incubate at ambient for 10 minutes. 7.#Read using the luminescence protocol on the ViewLux plate reader (Perkin Elmer).
In the case of `C=CCNC(=O)c1ccc(C)c(Br)c1`, the “activation” value is reported as -3.13% (inactive). With `O=C(CSc1ccccc1)Nc1cccc(S(=O)(=O)N2CCCCC2)c1` the “activation” value was 0.92% (inactive). With `CCCCOc1ccc(-c2nnc(-c3ccco3)o2)cc1` the Potency was 1580 nM (active). In the case of `COc1cc(OC)cc(C(=O)NCC(=O)N2CCCCCCC2)c1`, the “activation” value is reported as 1.24% (inactive). In the case of `O=[N+]([O-])c1cc(Br)c(O)c(/C=N/Nc2nc3ccccc3s2)c1`, the “activation” value is reported as -6.54% (inactive). For `CCSc1ccccc1C(=O)Nc1ccc2c(c1)OCO2`, the “activation” value was 7.76% (inactive). For `CCCCC(CC)C(=O)Nc1ccc(Cl)cn1` (centres undefined), the “activation” value was 0.296% (inactive). For `O=C(Nc1cc(C(F)(F)F)ccc1Cl)C(=O)N1CCCCC1`, the “activation” value was 2.14% (inactive). In the case of `O=C1c2ccccc2C(=O)N1Cc1cc(-c2ccccc2Cl)no1`, the “activation” value is reported as -3.22% (inactive). With `CC(OC(=O)/C=C/c1ccccc1)C(=O)NC1CCCCC1C` (centres undefined) the “activation” value was -4.21% (inactive). In the case of `O=C(Nc1ccc(C(F)(F)F)cc1)c1cccc(-n2cnnn2)c1`, the “activation” value is reported as -7.93% (inactive). For `Cc1ccc(-c2csc(-c3c[nH]c4ccccc34)n2)cc1`, the Potency was 1000 nM (active). With `CCOC(=O)[C@H]1[C@H]2COc3ccc(C)cc3[C@@H]2N2C(=O)CN(Cc3ccc(F)cc3)C(=O)[C@@]12C` the “activation” value was -1.2% (inactive). With `CC(NCC(=O)Nc1ccccc1C(=O)NC1CC1)c1ccccc1Cl` (centres undefined) the “activation” value was -0.509% (inactive). In the case of `CC1CCCCC1NC(=O)COC(=O)Cc1ccc(Cl)cc1` (centres undefined), the “activation” value is reported as -1.97% (inactive). For `CC1CCCCC1NC(=O)NC(=O)COC(=O)C1=NN(c2ccccc2)C(=O)CC1` (centres undefined), the “activation” value was -3.42% (inactive). In the case of `Cc1ccc(-c2noc(CSc3nnc(-c4ccncc4)n3-c3ccc(F)cc3)n2)cc1`, the “activation” value is reported as 4.27% (inactive). For `Cc1ccc(OCc2nc3ccccc3n2C)cc1`, the Potency was 3550 nM (active). With `O=C(CC1C(=O)NCCN1CC(c1ccccc1)c1ccccc1)NCC1CCOCC1` (centres undefined) the “activation” value was -1.68% (inactive). In the case of `CCOc1ccccc1NC(=O)Cc1cccs1`, the “activation” value is reported as -7.01% (inactive). In the case of `COc1cccc(N2CCN(CC(=O)Nc3ccnn3C3CCCC3)CC2)c1`, the “activation” value is reported as -3.51% (inactive). With `Cc1cccc(C(=O)c2cccc(C)c2)c1` the “activation” value was -0.639% (inactive). In the case of `O=C(COC(=O)c1ccccc1Br)Nc1nnc(-c2ccccc2)o1`, the “activation” value is reported as -2.45% (inactive). For `CN(C)/C=C/C(=O)c1ccccc1F`, the “activation” value was 0.124% (inactive). For `CCCc1nnc(NC(=O)c2cc(OC)cc(OC)c2)s1`, the “activation” value was -11.7% (inactive). In the case of `COc1ccc(CNC(=O)c2ccc3oc(C(C)C)nc3c2)cc1`, the Potency is reported as 3550 nM (active). For `Cc1ccc(C(=O)NNC(=O)c2cc3cc4ccccc4nc3s2)cc1`, the “activation” value was 1.16% (inactive). For `CCc1ccc(C(=O)N2CCN(S(=O)(=O)c3sc(C(=O)O)c(C)c3C(=O)O)CC2)cc1`, the “activation” value was -3.15% (inactive). With `COc1ccc(C(CC(=O)c2ccccc2)S(=O)(=O)c2ccccc2)cc1` (centres undefined) the Potency was 3550 nM (active).
